Source: PubChem (National Center for Advancing Translational Sciences (NCATS))
An excerpt weighted towards active compounds, which were near 19% of everything screened.
TDP1 cell noCPT: qHTS for Inhibitors of human tyrosyl-DNA phosphodiesterase 1 (TDP1): qHTS in cells in absence of CPT | 15% of 420,000 active | Potency, µM (highest dose often 46.2 µM), hits mostly inhibitors | AID 686978, 2013 | DT40 Tdp1-/- hTDP1 cells, no CPT, ATP luminescence, 48 h; note: nearly all actives have a fitted effect of over 55% in size
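Stably hTDP1-transfected Tdp1-null chicken DT40 cells were treated with library compounds minus camptothecin and grown for at least 48 hr at 37 °C, after which cellular ATP was quantified by luminescence.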
TDP1 cell CPT: qHTS for Inhibitors of human tyrosyl-DNA phosphodiesterase 1 (TDP1): qHTS in cells in presence of CPT. AID 686979, 2013. chicken DT40 Tdp1-/-;hTDP1 cells + 20 nM CPT, ATP luminescence, 48 h. 12% of 420,000 active. Potency, µM (series often up to 46.2 µM), most hits filed as inhibitors; note: nearly all actives have a fitted effect of over 55% in size
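Chicken DT40 Tdp1-/- cells stably complemented with human TDP1 were seeded at 400 cells/well in medium containing 20 nM camptothecin, exposed to pin-transferred compounds, and grown at 37 °C for at least 48 hr. Viability was read as ATP luminescence.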
BCR signal inh: qHTS Assay to Find Inhibitors of Chronic Active B-Cell Receptor Signaling. ABC-DLBCL IkBa-CBG/CBR reporter, luminescence ratio, 4 h. Potency, µM (titrated, usually from 46.1 µM), actives largely listed as inhibitors. 0.05% of 340,000 active. AID 493014, 2011; active = well fitted inhibition curve with a large enough effect in the signal ratio, with a control signal flat, not every such curve was filed as active; inconclusive = small, poorly fitted or top-dose-only effect, or effect the other way, or a change in a side signal; the % refers to the signal ratio
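Doxycycline induced both beetle luciferases in TMD8 lymphoma cells; IKK-driven degradation limits the IkappaBalpha-fused green signal, while red luminescence normalises for cell number and nonspecific effects. Compounds tested up to 46 uM, 4 hrs.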
IL1B secr inh: qHTS for Inhibitors of Inflammasome Signaling: IL-1-beta AlphaLISA Primary Screen; THP-1 LPS/ATP IL-1B secretion, AlphaLISA, 16 h; hits give low values; activity change, % at 57.5 µM; 4.7% of 360,000 active; in the data active = activity change below about -50%; inconclusive = mostly about -30% to -49%
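THP-1 cells pretreated 1 hr with compounds (up to 57.5 uM final), then stimulated with LPS (250 ng/mL final) plus ATP (1.25 mM final); secreted IL-1B measured by AlphaLISA after 16 hr, decreased signal indicating inhibition.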
MCF10A rerep: A quantitative high throughput screen for small molecules that induce DNA re-replication in MCF 10a normal breast cells. 2.9% of 350,000 active. AID 624296, 2012. Potency, µM (highest dose often 46.1 µM), most hits filed as activators. MCF 10A DNA re-replication, Hoechst nuclear intensity, 48 h; note: nearly all actives have a fitted effect of over 50% in size
SW480 rereplic: A quantitative high throughput screen for small molecules that induce DNA re-replication in SW480 colon adenocarcinoma cells; SW480 DNA re-replication, Hoechst DNA content imaging, 48 h; Potency, µM (series often up to 46.1 µM), actives largely listed as activators; 1.8% of 340,000 active; AID 624297, 2012; note: nearly all actives have a fitted effect of over 55% in size
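Treated cells incubate 48 hr (37 C, 5% CO2), are stained 40 min with Hoechst, and nuclear fluorescence is enumerated; a rise in nuclei with high DNA signal marks re-replication.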
Of the large screens only hits and unclear results are named; the others gave an inactive call; ! = repeats disagree. Unless noted, calls come from the whole dose curve; as a rule, active = well fitted curve in the direction sought with a large enough effect; inconclusive = small, poorly fitted or top-dose-only effect, or another doubt; inactive = no such curve, though single readings can be large; an effect the other way counts as inactive or inconclusive.

N/C(=N\OC(=O)Nc1ccccc1)c1ncc([N+](=O)[O-])s1	TDP1 cell noCPT 8.2µM, TDP1 cell CPT 3.3µM, BCR signal inh inconclusive, IL1B secr inh -64, MCF10A rerep inconclusive, SW480 rereplic inconclusive
Cc1cc(C(=O)COc2ccc(F)cc2Br)c(C)n1C	IL1B secr inh inconclusive
CCc1nn(CCCC(=O)N2CCN(c3cccc(C)c3C)CC2)c(=O)c2cc3occc3n12	TDP1 cell noCPT inconclusive, TDP1 cell CPT inconclusive, MCF10A rerep inconclusive
O=C(CN1CCN(S(=O)(=O)c2ccc(F)cc2)CC1)Nc1cccc(C(F)(F)F)c1	TDP1 cell CPT inconclusive, IL1B secr inh -69
CCc1c(C)c2ccc(OC(C)C(=O)NC(Cc3c[nH]c4ccc(O)cc34)C(=O)O)c(C)c2oc1=O (configuration not stated)	MCF10A rerep inconclusive
CCOC(=O)[C@]12CCCC=C1N(Cc1ccco1)C(=O)[C@H](CC(=O)NCc1cccc3ccccc13)C2	TDP1 cell noCPT inconclusive, TDP1 cell CPT inconclusive (no result: BCR signal inh, MCF10A rerep, SW480 rereplic)
COc1ccc(N=Cc2nc(-c3ccco3)oc2O)cc1	TDP1 cell noCPT 29.1µM, TDP1 cell CPT inconclusive, BCR signal inh inconclusive
O=c1c(CCc2ccccc2)nc2cnc(N3CCOCC3)nc2n1-c1ccccc1	none (no result: BCR signal inh, IL1B secr inh, MCF10A rerep, SW480 rereplic)
Cc1ccc(C(=O)C(c2ccccc2)N2Cc3ccccc3C2=N)cc1 (configuration not stated)	TDP1 cell noCPT 8.2µM, TDP1 cell CPT 10µM, IL1B secr inh -81, MCF10A rerep 21µM, SW480 rereplic inconclusive
Cc1ccc(S(=O)(=O)/N=C(/Nc2cccc(O)c2)c2ccccc2)cc1	TDP1 cell noCPT inconclusive, TDP1 cell CPT inconclusive
CCN(c1cccc(C)c1)S(=O)(=O)c1cn(CC(=O)OC)c2ccc([N+](=O)[O-])cc12	BCR signal inh inconclusive
Nn1c(SCc2ccc([N+](=O)[O-])cc2)nc2ccccc2c1=O	TDP1 cell noCPT inconclusive
Cn1nnnc1SCC(=O)N1c2ccccc2Sc2ccccc21	TDP1 cell noCPT 15µM, TDP1 cell CPT 10µM
CC(C)c1ccc(C(=O)C[N+]2(C)CCOCC2)cc1	none (no result: BCR signal inh, IL1B secr inh, MCF10A rerep, SW480 rereplic)
Cc1nnc(NC(=O)CSc2nccn2-c2ccc(Cl)cc2)s1	TDP1 cell CPT inconclusive (no result: BCR signal inh, IL1B secr inh, MCF10A rerep, SW480 rereplic)
C=CC[C@@H](Cc1ccc(F)cc1)C(=O)OC[C@@H]1CCCN1C(=O)[C@@H](CC=C)CC(=O)N(CCO)Cc1ccccc1	TDP1 cell noCPT 15µM, TDP1 cell CPT inconclusive, BCR signal inh inconclusive, IL1B secr inh inconclusive
COc1ccc(/C=C\c2onc(C)c2S(=O)(=O)N2CCC(C(=O)Nc3ccc(F)cc3F)CC2)cc1	none (no result: BCR signal inh, IL1B secr inh, MCF10A rerep, SW480 rereplic)
Cc1cc(C)cc(NC(=O)Nc2ccc3nc(N4CCN(C)CC4)cc(C)c3c2)c1	TDP1 cell noCPT 21µM, TDP1 cell CPT 23µM (no result: BCR signal inh, IL1B secr inh, MCF10A rerep, SW480 rereplic)
COc1ccc2[nH]cc(CCNc3ncncc3-c3ccccc3OC)c2c1	TDP1 cell noCPT inconclusive (no result: BCR signal inh, IL1B secr inh, MCF10A rerep, SW480 rereplic)
CC(/C=C/c1ccc2c(c1)OCO2)=N\NC(=O)c1cccc([N+](=O)[O-])c1	TDP1 cell noCPT 15µM, TDP1 cell CPT 21µM
Cc1cccc(C(=O)NC2CCN(C(=O)NCc3ccccc3)CC2)c1	none
O=C(c1ccc(-c2ccc([N+](=O)[O-])cc2)o1)N1CCCCCCC1	TDP1 cell noCPT 10µM, TDP1 cell CPT 12µM, BCR signal inh inconclusive, IL1B secr inh -54, MCF10A rerep 12µM
CCCCOc1ccc(C(=O)N/N=C/c2ccc(OCCN3CCCCC3)c(OC)c2)cc1	TDP1 cell noCPT inconclusive, TDP1 cell CPT 21µM, BCR signal inh inconclusive, IL1B secr inh -80, MCF10A rerep inconclusive, SW480 rereplic inconclusive
CCN(Cc1nc2ccccc2c(=O)[nH]1)C(=O)c1cccc(NC(=O)c2cccs2)c1	TDP1 cell noCPT inconclusive, TDP1 cell CPT 11.6µM
